system: PPARa:RXRa (NR concentration 270 nM, RXRa partner concentration 90 nM); test: PBM binding z-score (relative to random genomic background probes); higher = stronger binding; sequences stand for … in GC…GCGATTGACAGCGTAGAATGAAGG
Procedure, shortened: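 Antibodies against each partner of ligand-free nuclear receptor dimers (one per run) detected binding on custom Agilent 4×180K protein-binding microarrays after 1 h incubation. The double-stranded probes had 34-nt variable regions carrying direct-repeat seeds, single-nucleotide variants, half-site ablations and random human genomic background sequences. Binding z-scores, from regression-normalized fluorescence, use the random background probes as reference.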

| Sequence | PBM binding z-score |
| --- | --- |
| TCATCTAGGTAATACAGGTGAAAGTCGGCATCTA | 2.05 |
| CGTCCAAGGTCAGAAGGTCAGTGAAAGCGACGTG | 5 |
| CATACAGGGTCAGCTAAGCCAGAGTAGGGACGGC | 4.39 |
| TATACAGGGTCAGAGGCCAGAGTACGAATGTCGA | 4.29 |
| GGATCGAGGGCATTCGAGTTGATAGCATGGCGAT | 1.47 |
| ACTAGTTGGTCAGCTGTGGTCACACACAATTCGG | 0.0515 |
| TCGAGTAGGTTAGGGGCACTCAGAATGGCGTCGA | 0.994 |
| CCTAGAAGGCCAATCTGGGTCACTCAAGGCTTGA | 3.72 |
| ACTTACGAGTCAACGAGGTTATAGCACGCGTATA | 1.73 |
| TAGCCTAGGTCATGGGCTAGTATACCACGCGAAC | 4.16 |
| TCTGCTAGGTCAACGATGGTCATCTAATCTGCTA | 3.37 |
| TCTATTAGCTGATTAGGGCAACCGAAACAGCGGA | 0.627 |
| CTCGAAAGGTGGGTTGAGGTGAGTATACGGATAA | 1.22 |
| CGTCCAAGGTCATAGGAAGTCAGTGAAGACAGAT | 5.43 |
| ATCTATAGGTAACAAGTTCAGTGAAAGAGAGGAC | 1.64 |
| TCGTGTAGATCAAGCAGGTTAAGAAAGCCTGAGT | 0.588 |
| CCTGGGAGGACAACAGGAGGTCAGAGCTGCCAGA | 2.15 |
| AGAATGAGGGTATACGTAGATCAGGGAAGAAAGT | 0.333 |
| AATACAGGGTCACTAGGCTAGAGTAGGTACGAAT | 5.9 |
| TCGAGTAGGTTACTAATGGGGCATTCAGCTTTCT | 0.717 |
| GTACCAACGTGAATAGGTCGTTGATGAGTAGGCG | 0.267 |
| CCTACTGGGCCATCAGGTTATTGATATCAACGTT | 0.918 |

Source: the supplement of paper PMC6555819
